# Measurements reported in PubChem BioAssay.
# Molecular target: Carbonic anhydrase 2 (Homo sapiens) (UniProt P00918)
# Test: compounds binding carbonic anhydrase 2 – biochemical, small-molecule microarray, Alexa647-labelled CAII, profiling panel (AID 1122)
# Conditions: CAII-A647 binding fluorescence, higher = more signal
row,Compound,composite z-score
1,O=C1C=C[C@@H](O)[C@@H]2[C@@H]3C(=O)N(C[C@@H]4CCCO4)C(=O)[C@@H]3CC[C@@H]12,-0.121
2,CCOC(=O)[C@H](CC(C)C)NC(=O)CCC1CC(OC(=O)NCc2cccc3ccccc23)CC2(CCCC(COC(=O)NCCCN3CCCC3=O)O2)O1 (stereo partly specified),0.581
3,Cc1ccc(S(=O)(=O)N[C@H]2COC(=O)CC=C[C@@H](C)COC(=O)CC=C[C@@H]2C)cc1,-0.41
4,Cn1c(=O)n2n(c1=O)[C@H]1[C@H](O)[C@@H]3O[C@@H]3C(=O)[C@H]1CC2,-0.0126
5,O=C1C[C@@H](O)[C@@H](O)[C@@H]2[C@@H]3C(=O)N(C[C@@H]4CCCO4)C(=O)[C@@H]3CC[C@@H]12,-0.0061
6,COc1ccc(O[C@H]2C=C[C@@H](c3ccccc3)O[C@@H]2CON=C2[C@H]3CCn4c(=O)n(-c5ccccc5)c(=O)n4[C@H]3[C@H](O)[C@@H]3O[C@H]23)cc1,0.405
